Screening data as filed in PubChem.
An excerpt weighted towards active compounds, which were near 4.7% of everything screened.
FBA Mtb inh = inhibitors of M. tuberculosis fructose-bisphosphate aldolase; inhibition, % at 1 µM; purified M. tuberculosis FBA, fluorescence read-out; 360,000 tested, 2.3% active; in the data active = inhibition above about 27%;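 note: 0% = vehicle and 100% = reference inhibitor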
Target sequence (P9WQA3 whole entry, looked up): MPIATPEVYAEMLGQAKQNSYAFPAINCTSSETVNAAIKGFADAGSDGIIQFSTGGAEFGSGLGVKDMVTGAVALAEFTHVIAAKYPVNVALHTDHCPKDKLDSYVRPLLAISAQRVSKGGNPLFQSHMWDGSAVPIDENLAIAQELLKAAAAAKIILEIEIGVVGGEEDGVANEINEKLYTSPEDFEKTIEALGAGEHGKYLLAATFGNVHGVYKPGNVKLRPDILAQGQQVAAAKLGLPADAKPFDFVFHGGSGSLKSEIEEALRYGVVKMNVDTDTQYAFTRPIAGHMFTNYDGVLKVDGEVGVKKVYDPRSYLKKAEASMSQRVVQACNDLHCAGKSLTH
3CLpro inhibitor = SARS-CoV 3CLpro protease inhibition. recombinant SARS-CoV 3CLpro, quenched FRET peptide cleavage. P0C6X7. inhibition, % at 6 µM. 290,000 tested, 0.14% active; in the data active = inhibition above about 12%
CCHFV vOTU inh = CCHFV vOTU protease inhibition | Pep-AMC fluorescence | inhibition, % at 11.5 µM | 370,000 tested, 0.55% active; note: 0% = vehicle wells with enzyme and 100% = no enzyme wells
RecA intein inh = Mtb RecA intein splicing inhibition; P9WHJ3; cell-free RecA intein splicing, fluorescence; inhibition, % (no concentration beside the values); 290,000 tested, 0.75% active; AID 2221; in the data active = inhibition above about 30%;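 note: 0% = vehicle wells and 100% = reference inhibitor control wells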
GDH-TPI counter = inhibits GDH-TPI coupling enzymes, artifact for Mtb FBA screen. GDH-TPI coupled enzyme counterscreen, NADH absorbance. inhibition, % at 4.8 µM. 360,000 tested, 1.2% active;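 note: 0% = DMSO wells and 100% = wells lacking the enzyme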
VHR inh abs = blocks human VHR1 dual specificity phosphatase. recombinant VHR phosphatase, pNPP absorbance. inhibition, % at 13.3 µM. 290,000 tested, 0.52% active. AID 1654; in the data active = inhibition above about 50%
Target sequence (P51452 whole entry, looked up): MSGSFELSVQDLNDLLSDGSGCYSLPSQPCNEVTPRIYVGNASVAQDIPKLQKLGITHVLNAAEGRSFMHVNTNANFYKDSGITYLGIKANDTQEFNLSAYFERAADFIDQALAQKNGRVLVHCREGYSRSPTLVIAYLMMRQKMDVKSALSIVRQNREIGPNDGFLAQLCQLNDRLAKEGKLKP
Active calls of the source: *; / = no result given; + = active, no number; ! = a repeat was not active. Cut-off read from the data, not from the text of the source, unless noted: active = inhibition above about 30%; inactive = the rest.

SMILES | FBA Mtb inh | 3CLpro inhibitor | CCHFV vOTU inh | RecA intein inh | GDH-TPI counter | VHR inh abs
CCOC(=O)c1[nH]c2ccc(OC)cc2c1NS(=O)(=O)c1ccc(OC)cc1OC | 19.9 | 5.1 | -7.6 | -1.5 | 9.6 | -0.4
CCCCn1c(=O)c2c(nc3n2CCCN3Cc2ccccc2)n(C)c1=O | 2.9 | -0.4 | -10.2 | 4.3 | 1.1 | 58.2*
CC(C)c1cc(NCC2CCCO2)n2c(nc3ccccc32)c1C#N (stereo unspecified) | + | 5.6 | -193.6 | -217.8 | 8.0 | 14.6
Cc1ccccc1NC(=O)Cc1nc(COC(=O)c2ccc(O)cc2O)cs1 | 0.0 | 3.5 | 12.9 | 2.8 | -1.0 | 20.8
CCOc1ccc(C2=CS/C(=C(\C#N)c3nnc4n3CCCCC4)N2CC)cc1 | -0.9 | 1.0 | 7.1 | / | 31.9* | 20.7
Cc1ccc2cc(CN(CCO)Cc3nnnn3Cc3ccc(F)cc3)c(=O)[nH]c2c1 | 12.7 | 1.8 | 10.6 | 2.0 | 5.0 | 12.1
CS(=O)(=O)c1ccc(C(=O)Nc2ccc(N3CCOCC3)cc2)c(Cl)c1 | 7.1 | 2.2 | -18.2 | 0.9 | 12.8 | 5.2
O=C(NCCC1=CCCCC1)c1ccc(=O)oc1 | -1.9 | -7.5 | 13.0 | -0.5 | 52.4* | 23.2
Cc1nc(NC(=O)/C=C/c2ccc(F)cc2)sc1C(=O)N(C)C | -1.9 | -5.1 | -4.5 | 0.2 | 33.9* | -9.9
N/C(CSc1ccc(Cl)cc1)=N\NC(=O)c1ccncc1 | 0.4 | -1.0 | -1.6 | 1.2 | 2.9 | -15.3
CC1(C)Oc2ccc3ccc(=O)oc3c2C(N2CCCCC2)C1O (stereo unspecified) | 6.2 | -4.6 | -10.5 | -2.1 | -2.8 | -0.2
Cc1ccccc1CSc1nc(C(C)(C)C)cc(=O)[nH]1 | 4.2 | -1.5 | 2.9 | 0.7 | 2.5 | 17.6
O=C(NNC(=O)c1ccccc1O)c1cccc(Br)c1 | -3.4 | -1.0 | -0.8 | 5.8 | 30.8* | 12.7
COc1ccccc1C(=O)N1CCN(S(=O)(=O)c2ccccc2)CC1 | 1.4 | 3.5 | -5.7 | 1.2 | 0.0 | 57.1*
COc1ccc(-c2cc(C#N)nc(N3CCN(c4ccccc4)CC3)n2)cc1 | 2.9 | -1.7 | 2.2 | 4.1 | -1.2 | 53.4*
COc1cccc(NC(=O)NNS(=O)(=O)c2ccc(OC)cc2OC)c1 | 0.1 | -2.2 | 3.5 | 0.4 | -4.8 | 50.2*
COC(=O)Nc1ccc([N+](=O)[O-])cc1OC | -2.8 | -1.5 | 9.2 | -1.3 | 15.8 | 4.7
CCCNC(=O)C1(C)CCN(C(=O)COc2ccc(C(C)(C)C)cc2)C1 (stereo unspecified) | 0.4 | / | -5.0 | / | 3.6 | /
O=C(Nc1ccc2nn(-c3ccccc3)nc2c1)c1ccco1 | 15.6 | 0.3 | 3.6 | 1.1 | 32.7* | -4.4
O=C(Nc1cc2nn(-c3ccccc3)nc2cc1Cl)c1ccco1 | 9.4 | -4.6 | 0.1 | 2.1 | 38.1* | 1.8
CC(C)CNc1cccc2c1S(=O)(=O)N[C@@H](C)CO2 | / | / | 2.0 | / | / | /
O=C(NC1CCCC1)C1CCN(C(=O)NCc2ccccc2)CC1 | 0.1 | -2.2 | 0.8 | -1.5 | 1.6 | 54.4*
Cc1c(CC(=O)N2CCC(C(=O)O)CC2)c(=O)oc2cc3c(cc12)CCC1(CCCCC1)O3 | + | 2.5 | -145.0 | 1.0 | 41.2* | 4.3
Cc1ccc(C)c(N2CCN(C(c3ccncc3)c3nnnn3Cc3ccccc3)CC2)c1 (stereo unspecified) | 0.1 | -2.5 | -12.7 | 10.2 | -7.9 | 28.4
CCOC(=O)c1cc(-c2cccc(C(F)(F)F)c2)nc2nc(SC)[nH]c(=O)c12 | 3.9 | 4.5 | -3.7 | -1.3 | -0.4 | 1.3
SMILES | FBA Mtb inh | 3CLpro inhibitor | CCHFV vOTU inh | RecA intein inh | GDH-TPI counter | VHR inh abs
COC(=O)C1=C(C)NC2=C(C(=O)CC(C)(C)C2)C1c1cccc(C)n1 (stereo unspecified) | 23.6 | 4.2 | -24.3 | -25.1 | -0.6 | -2.3
COc1cc(/C=C/C(=O)c2c(O)cc(C)oc2=O)cc(OC)c1O | -5.5 | -1.2 | -2.3 | -4.3 | 33.9* | 22.3
O=C(Nc1ccc2nn(-c3ccccc3)nc2c1)c1cccnc1 | -1.1 | 0.5 | 7.7 | 4.2 | 34.6* | 32.2
O=C(Nc1nnc(-c2ccncc2)o1)c1cccc(N2C(=O)CCC2=O)c1 | 5.3 | 3.4 | 7.1 | 4.1 | 37.8* | -7.5
CCOC(=O)[C@]12CCC=C1N(Cc1cccc3ccccc13)C(=O)[C@H](CC(=O)N1CCSCC1)C2 | / | / | 17.2 | / | / | /
CCOC(=O)c1cc(C#N)c(SCC(N)=O)[nH]c1=O | 22.4 | -0.3 | -20.8 | -7.1 | 10.1 | -10.8
C1CCC(Nc2nnnn2C2CCCCC2)CC1 | 0.5 | -2.2 | 3.0 | -0.9 | 3.0 | 25.6
CCc1n[nH]c(=S)n1/N=C/c1ccc(N(CC)CC)cc1 | -5.4 | 2.6 | 1.1 | 0.2 | 47.6* | 15.5
COCCN1C(=O)C(=O)/C(=C(/O)c2ccc(S(=O)(=O)N3CCOCC3)cc2)C1c1ccc(O)cc1 (stereo unspecified) | -3.1 | -6.5 | 14.5 | -0.1 | 32.9* | 5.1
CC(=O)Oc1c(-c2ccco2)oc2ccccc2c1=O | 22.2 | -0.3 | -15.7 | -97.5 | 43.9* | 16.5
CC(C)CNC(=O)OCc1cn(Cc2ccccc2F)nn1 | / | / | -4.0 | / | / | /
Cc1cc(=O)oc2cc(OC(=O)c3nn(C(C)C)c(=O)c4ccccc34)ccc12 | + | 0.1 | -385.3 | -7.8 | 14.4 | 0.1
COc1cc(/C=N/Nc2ccc(S(N)(=O)=O)cc2[N+](=O)[O-])cc(OC)c1O | -22.9 | -1.3 | 9.6 | -1.8 | 41.5* | 8.7
Cc1cccc(C(=O)NC2CCCCCCC2)c1 | 0.3 | -4.9 | 3.7 | 2.2 | -0.7 | 22.2
N#C/C(=N\Nc1cc(Cl)cc(Cl)c1)c1nnc2n1CCCCC2 | -4.4 | 1.0 | 1.4 | -3.3 | 32.7* | 2.3
Oc1c(Br)cc(/C=N/NC(=S)NCc2ccco2)cc1Br | 11.1 | 5.8 | 2.0 | 3.4 | 32.9* | 17.6
C/C(=C\c1ccco1)C1C(C#N)=C(N)Oc2n[nH]c(-c3ccc(C)cc3)c21 (stereo unspecified) | -0.3 | 3.1 | 4.5 | 21.0 | 16.5 | 30.4
N=C1C(c2ccccc2)=C(O)CN1c1cccc(S(=O)(=O)NCc2ccco2)c1 | 0.2 | 5.1 | -4.8 | 0.6 | 6.2 | 17.2
Cc1ccc(-n2c(N)c(C(=O)Nc3c(C)n(C)n(-c4ccccc4)c3=O)c3nc4ccccc4nc32)cc1 | 4.5 | 1.6 | 12.6 | -0.5 | 8.9 | 12.6
C[C@H](CO)N1C[C@H](C)[C@@H](CN(C)Cc2ccc(-c3ccccc3)cc2)Oc2c(NC(=O)Nc3ccc4c(c3)OCO4)cccc2C1=O | 0.2 | / | 1.2 | / | -2.5 | /
Cc1c(C)c(C)c2[nH]c(-c3ccc4c(c3)OCO4)nc2c1C | 173.2* | -5.4 | / | -1.6 | 3.2 | 27.4
COc1cccc2[nH]c3c(=O)n(CCCN4CCOCC4)cnc3c12 | 147.4* | 0.4 | -66.0 | 2.0 | 22.2 | 9.0
N#Cc1c(-c2ccco2)cc(-c2cccnc2)nc1N | 180.7* | 1.8 | -189.8 | -8.1 | 20.3 | -7.7
O=C(O)c1ccc(N/N=C/c2cc3ccccc3nc2Cl)cc1 | 3.5 | -1.2 | -4.1 | -23.7 | 36.7* | 25.0
Nc1[nH]c(C(=O)c2ccc(Br)cc2)c(-c2ccc(Cl)cc2)c1C(=O)NCCc1c[nH]c2ccccc12 | / | / | -6.2 | / | / | /
Cc1ccc(C(=O)N/N=C\c2cccn2C)cn1 | 2.1 | -3.0 | 6.7 | 0.0 | 53.7* | 7.1
CCNC(=O)C1(C)CCCN(Cc2cccc3ccccc23)C1 (stereo unspecified) | -1.9 | / | -1.4 | / | -3.1 | /
